Assay results published in PubChem BioAssay AID1159580 (chemical genetic matrix, 2015).
About 2,000 (36%) of roughly 5,500 compounds were called active. Not shown: some 18% with an inconclusive outcome. Rule as the data show it: active = normalized growth mostly below about 0.91 (no sharp cut-off); inconclusive = no clear call, values can overlap the other calls; inactive = mostly above about 0.92. Some of the results follow.

Assay: chemical genetic growth profiling, strain panel (AID 1159580);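 also: tested at 20 µM; growth read once vehicle control cultures reached saturation at 30 °C; 1 = growth at the plate median or of vehicle wells; lower values mean less growth of the strain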
Details: growth OD

Measured: normalized growth

O=c1c(O)cccc2c(C3Oc4cc(O)cc(O)c4CC3O)cc(O)c(O)c12 (configuration not stated)
inactive: S. cerevisiae deletion strains, locus YBR021W, strain FUR4, stronger effect = lower value 0.966 | S. cerevisiae deletion strains, locus YER110C, stronger effect = lower value 0.963 | S. cerevisiae deletion strains, locus YOL012C, strain htz1 0.2 | S. cerevisiae deletion strains, locus YPR119W, strain clb2, stronger effect = lower value 0.946
active: S. cerevisiae deletion strains, locus YBR229C, strain ROT2, stronger effect = lower value 0.409 | S. cerevisiae deletion strains, locus YCL029C, strain bik1, stronger effect = lower value 0.239 | S. cerevisiae deletion strains, locus YDL035C, strain GPR1, stronger effect = lower value 0.301 | S. cerevisiae deletion strains, locus YDL074C, strain BRE1, stronger effect = lower value 0.322 | S. cerevisiae deletion strains, locus YDL101C, strain DUN1, stronger effect = lower value 0.219 | S. cerevisiae deletion strains, locus YDL134C, strain PPH21, stronger effect = lower value 0.314 | S. cerevisiae deletion strains, locus YDL185W, strain tfp1, stronger effect = lower value 0.195 | S. cerevisiae deletion strains, locus YDL192W, strain arf1, stronger effect = lower value 0.522 | S. cerevisiae deletion strains, locus YDR101C, strain arx1, stronger effect = lower value 0.295 | S. cerevisiae deletion strains, locus YDR162C, strain NBP2, stronger effect = lower value 0.137 | S. cerevisiae deletion strains, locus YDR318W, strain mcm21, stronger effect = lower value 0.696 | S. cerevisiae deletion strains, locus YDR388W, stronger effect = lower value 0.691 | S. cerevisiae deletion strains, locus YDR502C, strain sam2, stronger effect = lower value 0.287 | S. cerevisiae deletion strains, locus YER155C, strain BEM2, stronger effect = lower value 0.489 | S. cerevisiae deletion strains, locus YER167W, strain BCK2, stronger effect = lower value 0.682 | S. cerevisiae deletion strains, locus YGL078C, strain dbp3, stronger effect = lower value 0.139 | S. cerevisiae deletion strains, locus YGL086W, strain mad1, stronger effect = lower value 0.494 | S. cerevisiae deletion strains, locus YGL248W, strain PDE1, stronger effect = lower value 0.523 | S. cerevisiae deletion strains, locus YGR078C, strain PAC10, stronger effect = lower value 0.686 | S. cerevisiae deletion strains, locus YGR135W, strain pre9, stronger effect = lower value 0.504 | S. cerevisiae deletion strains, locus YGR252W, strain gcn5, stronger effect = lower value 0.54 | S. cerevisiae deletion strains, locus YHR030C, strain SLT2, stronger effect = lower value 0.484 | S. cerevisiae deletion strains, locus YHR079C, strain IRE1 (second series), stronger effect = lower value 0.116 | S. cerevisiae deletion strains, locus YHR094C, strain hxt1, stronger effect = lower value 0.835 | S. cerevisiae deletion strains, locus YHR129C, strain ARP1, stronger effect = lower value 0.43 | S. cerevisiae deletion strains, locus YHR200W, strain rpn10, stronger effect = lower value 0.623 | S. cerevisiae deletion strains, locus YIL066C, strain RNR3, stronger effect = lower value 0.259 | S. cerevisiae deletion strains, locus YIL073C, strain SPO22, stronger effect = lower value 0.243 | S. cerevisiae deletion strains, locus YIL125W, strain kgd1, stronger effect = lower value 0.272 | S. cerevisiae deletion strains, locus YIR030C, strain dcg1, stronger effect = lower value 0.716 | S. cerevisiae deletion strains, locus YJL095W, strain BCK1, stronger effect = lower value 0.0943 | S. cerevisiae deletion strains, locus YJL134W, strain LCB3, stronger effect = lower value 0.58 | S. cerevisiae deletion strains, locus YJL168C, strain set2, stronger effect = lower value 0.913 | S. cerevisiae deletion strains, locus YJL187C, strain SWE1 (second series), stronger effect = lower value 0.118 | S. cerevisiae deletion strains, locus YKL009W, strain mrt4, stronger effect = lower value 0.0997 | S. cerevisiae deletion strains, locus YKL068W, stronger effect = lower value 0.889 | S. cerevisiae deletion strains, locus YKL085W, strain MDH1 (second series), stronger effect = lower value 0.303 | S. cerevisiae deletion strains, locus YKL085W, strain MDH1, stronger effect = lower value 0.303 | S. cerevisiae deletion strains, locus YKR001C, strain vps1, stronger effect = lower value 0.523 | S. cerevisiae deletion strains, locus YLR039C, strain RIC1, stronger effect = lower value 0.251 | S. cerevisiae deletion strains, locus YLR058C, strain SHM2, stronger effect = lower value 0.143 | S. cerevisiae deletion strains, locus YLR102C, strain apc9, stronger effect = lower value 0.92 | S. cerevisiae deletion strains, locus YLR262C, strain YPT6, stronger effect = lower value 0.497 | S. cerevisiae deletion strains, locus YLR268W, strain sec22, stronger effect = lower value 0.201 | S. cerevisiae deletion strains, locus YLR330W, strain CHS5, stronger effect = lower value 0.565 | S. cerevisiae deletion strains, locus YLR342W, strain FKS1 (second series), stronger effect = lower value 0.321 | S. cerevisiae deletion strains, locus YLR371W, strain rom2, stronger effect = lower value 0.626 | S. cerevisiae deletion strains, locus YLR418C, strain cdc73, stronger effect = lower value 0.306 | S. cerevisiae deletion strains, locus YML016C, strain PPZ1, stronger effect = lower value 0.225 | S. cerevisiae deletion strains, locus YML032C, strain rad52, stronger effect = lower value 0.391 | S. cerevisiae deletion strains, locus YML124C, strain tub3, stronger effect = lower value 0.56 | S. cerevisiae deletion strains, locus YMR078C, strain ctf18, stronger effect = lower value 0.885 | S. cerevisiae deletion strains, locus YMR223W, strain ubp8, stronger effect = lower value 0.564 | S. cerevisiae deletion strains, locus YMR263W, strain SAP30, stronger effect = lower value 0.233 | S. cerevisiae deletion strains, locus YMR307W, strain GAS1, stronger effect = lower value 0.462 | S. cerevisiae deletion strains, locus YNL067W, strain RPL9B, stronger effect = lower value 0.386 | S. cerevisiae deletion strains, locus YNL128W, strain TEP1, stronger effect = lower value 0.136 | S. cerevisiae deletion strains, locus YNL153C, strain GIM3, stronger effect = lower value 0.266 | S. cerevisiae deletion strains, locus YNL233W, strain BNI4, stronger effect = lower value 0.453 | S. cerevisiae deletion strains, locus YNL250W, strain rad50, stronger effect = lower value 0.098 | S. cerevisiae deletion strains, locus YNL271C, strain bni1, stronger effect = lower value 0.53 | S. cerevisiae deletion strains, locus YNL298W, strain CLA4, stronger effect = lower value 0.824 | S. cerevisiae deletion strains, locus YNL307C, strain MCK1, stronger effect = lower value 0.832 | S. cerevisiae deletion strains, locus YNR052C, strain pop2, stronger effect = lower value 0.127 | S. cerevisiae deletion strains, locus YOL147C, strain pex11, stronger effect = lower value 0.287 | S. cerevisiae deletion strains, locus YOR061W, strain CKA2, stronger effect = lower value 0.468 | S. cerevisiae deletion strains, locus YOR069W, strain VPS5, stronger effect = lower value 0.29 | S. cerevisiae deletion strains, locus YOR136W, strain idh2, stronger effect = lower value 0.67 | S. cerevisiae deletion strains, locus YOR144C, strain elg1, stronger effect = lower value 0.198 | S. cerevisiae deletion strains, locus YOR184W, strain ser1, stronger effect = lower value 0.357 | S. cerevisiae deletion strains, locus YOR316C, strain cot1, stronger effect = lower value 0.922 | S. cerevisiae deletion strains, locus YPL055C, strain LGE1, stronger effect = lower value 0.271 | S. cerevisiae deletion strains, locus YPL241C, strain CIN2, stronger effect = lower value 0.617 | S. cerevisiae deletion strains, locus YPR141C, strain kar3, stronger effect = lower value 0.17 | S. cerevisiae deletion strains, locus YPR163C, strain tif3, stronger effect = lower value 0.703 | S. cerevisiae deletion strains, locus YPR167C, strain met16, stronger effect = lower value 0.707 | S. cerevisiae deletion strains, strain wtn01, stronger effect = lower value 0.44 | S. cerevisiae strains, strain wild type, stronger effect = lower value 0.134
